# Experimental data taken from the OligoGym collection.
# Target: KRTAP13-2
# Assay: pooled miR-30 sensor sort-seq; sequence = guide strand
# Settings: shRNA
# Note: reference of the scale not given here.
row,Sequence,sensor-assay potency score (higher = more potent)
1,TAAGTCGTCTTGCAAGGACTGC,-0.646
2,ACAGCTTCCATAACCCAGGGAT,-0.532
3,TGGTCTGTAACAAGGAGACTGG,-0.828
4,TAGGACGTCTGGCAGCTGGTGG,-1.01
5,TAGAGACCCAGAGTAAGTCGTC,0.623
6,TCCAGATCCATAGCCGAGGGAA,-1.28
7,TAACCCAGGGATCTGACACCAC,-0.823
8,TAGGCTGGTCTGTAACAAGGAG,-0.634

# Target: KRTAP4-5
# Assay: as above
# Settings: shRNA
row,Sequence,sensor-assay potency score (higher = more potent)
1,TGGAGATGCAGCAGCTAGGGTG,-1.53
2,TGGATTCACAGCAATAGGGGCG,-0.512
3,ATGAATGTGATTGTCTGTCATT,-1.58
4,TGGTAGCACACAGACTGGCAGC,-1.41
5,TGCTCAGAGCTGACAGAGCCAC,-1.57
6,TTTAATGAATGTGATTGTCTGT,0.174
7,TTATATGAGATCATCACAGTTA,0.439
8,TAGGGTGGCAGCAGGTGGGCTG,-0.712
9,TAACATATTTTAATGAATGTGA,-0.0651
10,TTAATGAATGTGATTGTCTGTC,0.0544
11,ATTCACAGCAATAGGGGCGGCA,-0.786
12,TGGTCTGGCAGCAGCAGGGGCG,-1.72

# Target: KRTAP4-7
# Assay: as above
# Settings: shRNA
row,Sequence,sensor-assay potency score (higher = more potent)
1,TCTGACAGCAGCTGGGGCGGCA,-1.19
2,TGGAGATGCAGCACCTAGGGTG,-0.36
3,TGGTCAGAGCACACGGAGCCAC,-1.43
4,TATTGAATGACATCAACCCCAC,-0.0813
5,TAGCAGGTGGTCCTGCAACAGG,-1.7
6,TCAGTGACAAAACTGGTCCTGC,0.367
7,TTGCAGCAGCTGGACATACAGC,-1.51
8,CTGGACACACAACAGCTGGGGC,-1.77
9,AGCTGGACACACAACAGCTGGG,-1.49
10,TGACAGAGGACTTGGCCGCAGC,-1.09
11,CAGGTGGTCTGACAGCAGCTGG,-2.02
12,CAGCAGGTCGTCTCACAGCAGC,-2.76
13,CAGCTGGACACACAACAGCTGG,-1.96
14,TGGTCTGACAGCAGCTGGGGCG,-1.46
15,TAGGGTGGCAGCAGGTCGTCTC,-0.549

# Target: KRTAP5-8
# Assay: as above
# Settings: shRNA
row,Sequence,sensor-assay potency score (higher = more potent)
1,TTACAACAGCTGGACTGGGAAC,-1.86
2,CTGCAGGGCTTACAACAGCTGG,-2.04
3,TGAGGAGCAACAGCAGGGCTTA,-1.48
4,AGCCTGAGGAGCAACAGCAGGG,-1.24
5,ACAGGAGCCACAGTCCCCCTTG,-0.958
